Data as given in PubChem BioAssay (EPA / NIEHS).
Records with an inconclusive call do not appear. Calls of active or inactive are those of the source. How the source made its calls, unless noted: active means hit-call score of the fitted dose curve at least 0.9, where 1 is the maximum; inactive means score below 0.9.

Assays:
[1] = target: Retinoic acid receptor RXR-alpha (Homo sapiens) (UniProt P19793); assay: ATG_RXRa_TRANS: Attagene TRANS-FACTORIAL HepG2 Assay for human Retinoid X Receptor alpha (RXRa) (AID 2283012; active means hit-call score of the fitted dose curve at least 0.9, where 1 is the maximum)
Retinoic acid receptor RXR-alpha (Homo sapiens), sequence (P19793 whole entry, looked up, the tested form may be a part): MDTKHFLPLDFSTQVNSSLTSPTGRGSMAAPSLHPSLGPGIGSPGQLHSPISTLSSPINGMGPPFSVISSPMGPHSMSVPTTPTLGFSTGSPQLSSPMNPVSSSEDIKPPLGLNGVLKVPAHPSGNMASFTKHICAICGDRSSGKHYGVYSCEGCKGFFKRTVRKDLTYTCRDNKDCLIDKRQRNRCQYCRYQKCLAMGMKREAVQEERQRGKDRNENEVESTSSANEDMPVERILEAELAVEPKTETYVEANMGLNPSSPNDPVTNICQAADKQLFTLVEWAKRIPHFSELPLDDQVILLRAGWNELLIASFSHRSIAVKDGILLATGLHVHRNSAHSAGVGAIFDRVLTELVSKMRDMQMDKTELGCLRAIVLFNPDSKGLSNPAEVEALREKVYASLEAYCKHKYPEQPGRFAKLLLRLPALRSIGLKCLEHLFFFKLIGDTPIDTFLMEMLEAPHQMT
Outline: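 Chimeric NR-GAL4 trans-activation in HepG2, 24 h treatment; reporter transcripts quantified by fluorescence on capillary electrophoresis, analysed for upward change from DMSO.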

[2] = target: human Retinoid X Receptor beta (RXRb), RXRB (gene 6257) (UniProt P28702); assay: ATG_RXRb_TRANS: Attagene TRANS-FACTORIAL HepG2 Assay for human Retinoid X Receptor beta (RXRb) (AID 2283013; active means hit-call score of the fitted dose curve at least 0.9, where 1 is the maximum)
human Retinoid X Receptor beta (RXRb), RXRB (gene 6257), sequence (P28702 whole entry, looked up, the tested form may be a part): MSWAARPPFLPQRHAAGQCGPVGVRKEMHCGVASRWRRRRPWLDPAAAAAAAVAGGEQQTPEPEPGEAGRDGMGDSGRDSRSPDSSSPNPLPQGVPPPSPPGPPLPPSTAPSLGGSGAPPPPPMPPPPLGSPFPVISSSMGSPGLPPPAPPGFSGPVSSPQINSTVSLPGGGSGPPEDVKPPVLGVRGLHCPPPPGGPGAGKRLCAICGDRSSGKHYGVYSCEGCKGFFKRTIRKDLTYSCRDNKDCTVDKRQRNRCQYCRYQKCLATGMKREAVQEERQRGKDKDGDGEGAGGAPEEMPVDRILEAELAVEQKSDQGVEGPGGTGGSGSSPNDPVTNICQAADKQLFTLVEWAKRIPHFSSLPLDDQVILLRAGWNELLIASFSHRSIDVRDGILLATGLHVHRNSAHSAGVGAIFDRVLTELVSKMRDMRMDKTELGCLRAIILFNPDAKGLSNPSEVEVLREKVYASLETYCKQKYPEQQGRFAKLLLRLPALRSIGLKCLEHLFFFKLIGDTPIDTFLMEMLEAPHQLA
Outline: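 After a 24 h incubation with test chemical, transfected HepG2 cells carrying NR-Gal4 fusions and GAL4-UAS reporter transcription units yield RNA whose reporter cDNA is FAM-labelled, HpaI-cut and sized by capillary electrophoresis; increases over DMSO are scored.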

[3] = read-out: E-selectin (Homo sapiens) (UniProt P16581); assay: BSK_3C_Eselectin: BioMAP Diversity Plus: 3C Assay for Eselectin Biomarker Activity (AID 2283015); settings: primary human endothelial cells (HUVEC); actives raise or lower the signal
Outline: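 Endpoint derived by bidirectional fitting against DMSO vehicle; signal is ELISA-detected E-selectin from primary HUVEC at 24 h post-dosing, with parallel SRB staining (0.1% SRB, 560 nm) flagging cytotoxicity.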

[4] = read-out: Interleukin-1 alpha (IL1a), IL1A (gene 3552); assay: BSK_BE3C_IL1a: BioMAP Diversity Plus: BE3C Assay for Interleukin-1 alpha (IL1a) Biomarker Activity (AID 2283016); settings: primary human bronchial epithelial cells; actives raise or lower the signal
Outline: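 Measured in human lung primary bronchial epithelial cells: IL-1a by ELISA at 24 h after dosing, with bidirectional fitting against DMSO.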

[5] = read-out: Monocyte Chemoattractant Protein-1 (MCP1), CCL2 (gene 6347); assay: BSK_3C_MCP1: BioMAP Diversity Plus: 3C Assay for Monocyte Chemoattractant Protein-1 (MCP1) Biomarker Activity (AID 2283017); settings: primary human endothelial cells (HUVEC); actives raise or lower the signal
Outline: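 Using human vascular primary endothelium, researchers measured MCP-1 by ELISA 24 h after treatment, with DMSO serving as negative control for bidirectional fitting.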

[6] = read-out: Monocyte Chemoattractant Protein-1 (MCP1), CCL2 (gene 6347); assay: BSK_4H_MCP1: BioMAP Diversity Plus: 4H Assay for Monocyte Chemoattractant Protein-1 (MCP1) Biomarker Activity (AID 2283018); settings: primary human endothelial cells (HUVEC); actives raise or lower the signal
Outline: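 Primary human umbilical vein endothelium is exposed to chemical for 24 h before MCP-1 is assayed by ELISA. Concentration-response fitted bidirectionally relative to DMSO.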

[7] = read-out: Human Leukocyte Antigen - DR isotype (HLADR), HLA-DRA (gene 3122); assay: BSK_3C_HLADR: BioMAP Diversity Plus: 3C Assay for Human Leukocyte Antigen - DR isotype (HLADR) Biomarker Activity (AID 2283019); settings: primary human endothelial cells (HUVEC); actives raise or lower the signal
Outline: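 Compound added to primary HUVEC cultures, 24 h incubation, then HLA-DR determined by ELISA; endpoint derived by bidirectional fitting relative to DMSO negative control.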

[8] = read-out: Monokine induced gamma interferon (MIG), CXCL9 (gene 4283); assay: BSK_3C_MIG: BioMAP Diversity Plus: 3C Assay for Monokine induced gamma interferon (MIG) Biomarker Activity (AID 2283021); settings: primary human endothelial cells (HUVEC); actives raise or lower the signal
Outline: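 ELISA-measured MIG in dosed HUVEC 3C cultures at 24 h, analysed by bidirectional fitting with DMSO defining baseline activity.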

[9] = target: human Vitamin D Receptor (VDR), VDR (gene 7421) (UniProt P11473); assay: ATG_VDR_TRANS: Attagene TRANS-FACTORIAL HepG2 Assay for human Vitamin D Receptor (VDR) (AID 2283022; active means hit-call score of the fitted dose curve at least 0.9, where 1 is the maximum)
human Vitamin D Receptor (VDR), VDR (gene 7421), sequence (P11473 whole entry, looked up): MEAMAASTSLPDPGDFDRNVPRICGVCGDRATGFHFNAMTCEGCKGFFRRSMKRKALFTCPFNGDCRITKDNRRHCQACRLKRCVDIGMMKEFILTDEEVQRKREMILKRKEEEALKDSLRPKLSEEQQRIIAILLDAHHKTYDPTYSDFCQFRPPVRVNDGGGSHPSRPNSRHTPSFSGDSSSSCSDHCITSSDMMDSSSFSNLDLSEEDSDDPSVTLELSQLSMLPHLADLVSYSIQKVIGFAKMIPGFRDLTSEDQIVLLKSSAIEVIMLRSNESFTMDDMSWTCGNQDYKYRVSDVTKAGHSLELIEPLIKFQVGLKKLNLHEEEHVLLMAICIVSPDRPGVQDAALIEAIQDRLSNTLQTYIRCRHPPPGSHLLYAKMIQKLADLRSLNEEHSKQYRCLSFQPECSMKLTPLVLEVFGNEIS
Outline: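 Multiplexed TRANS reporter in HepG2; 24 h treatment; reporter mRNA by RT-PCR plus capillary electrophoresis; upregulation scored relative to DMSO.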

[10] = BSK_3C_SRB: Viability Assessment in the BioMAP Diversity Plus: 3C Assay (AID 2283023); settings: primary human endothelial cells (HUVEC);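 further: fitted both ways against DMSO so a hit may be signal rise or drop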
Outline: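 Overt cytotoxicity is gauged in parallel confluent HUVEC cultures by SRB total-protein staining at the time of biomarker measurement, 24 h after dosing. Gain or loss of signal is fitted versus DMSO.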

[11] = read-out: Matrix Metallopeptidase 1 (MMP1), MMP1 (gene 4312); assay: BSK_BE3C_MMP1: BioMAP Diversity Plus: BE3C Assay for Matrix Metallopeptidase 1 (MMP1) Biomarker Activity (AID 2283024); settings: primary human bronchial epithelial cells; actives raise or lower the signal
Outline: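 In this multiplexed primary-cell system, human bronchial epithelium received chemicals for 24 h before an ELISA for MMP1. Values reflect bidirectional fits normalised to the DMSO baseline.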

[12] = BSK_3C_Vis: BioMAP Diversity Plus: 3C Assay for Morphology Visualization (AID 2283025); settings: primary human endothelial cells (HUVEC);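 further: fitted both ways so gain or loss versus DMSO counts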;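 on AC50: light microscopy image of cell morphology used as background control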
Outline: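 Light-microscopy morphology readout, 24 h exposure, human primary umbilical vein endothelium; analysed relative to DMSO with bidirectional fitting.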

[13] = read-out: Pselectin, SELP (gene 6403); assay: BSK_4H_Pselectin: BioMAP Diversity Plus: 4H Assay for Pselectin Biomarker Activity (AID 2283026); settings: primary human endothelial cells (HUVEC); actives raise or lower the signal
Outline: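 Bidirectional fits against DMSO gave the endpoint. Cells: primary human umbilical vein endothelium, chemical-treated for 24 h before ELISA detection of P-selectin.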

[14] = BSK_4H_SRB: Viability Assessment in the BioMAP Diversity Plus: 4H Assay (AID 2283027); settings: primary human endothelial cells (HUVEC);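 further: cells exposed to compound for 24 h before staining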;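 on AC50: curves fitted both ways versus DMSO so AC50 may be loss or gain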
Outline: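 Cytotoxicity read-out in primary human endothelial cells: after 24 h compound exposure, cells were TCA-fixed (10%), stained with 0.1% SRB and absorbance taken at 560 nm. Values fitted in both directions relative to DMSO.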

[15] = BSK_BE3C_SRB: Viability Assessment in the BioMAP Diversity Plus: BE3C Assay (AID 2283028); settings: primary human bronchial epithelial cells
Outline: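 SRB total-protein staining (0.1%, after TCA fixation) of chemically dosed human bronchial epithelial primary cells at 24 h; DMSO serves as the negative control for bidirectional curve fitting.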

[16] = read-out: Thrombomodulin, THBD (gene 7056); assay: BSK_3C_Thrombomodulin: BioMAP Diversity Plus: 3C Assay for Thrombomodulin Biomarker Activity (AID 2283029); settings: primary human endothelial cells (HUVEC); actives raise or lower the signal
Outline: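 In a multiplexed primary-cell system, human umbilical vein endothelium received chemical and was assayed 24 h later for thrombomodulin by ELISA. Parallel cultures were SRB-stained (0.1% SRB after 10% TCA fixation, read at 560 nm) to flag cytotoxicity.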

[17] = read-out: Urokinase-type plasminogen activator receptor (uPAR), PLAUR (gene 5329); assay: BSK_4H_uPAR: BioMAP Diversity Plus: 4H Assay for Urokinase-type plasminogen activator receptor (uPAR) Biomarker Activity (AID 2283030); settings: primary human endothelial cells (HUVEC); actives raise or lower the signal
Outline: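 Endpoint derived via bidirectional curve fitting against DMSO baseline; readout was ELISA detection of uPAR on umbilical vein endothelial cells at 24 h post-treatment, with SRB-stained parallel cultures assessing cytotoxicity.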

[18] = read-out: Interleukin-8 (IL8), CXCL8 (gene 3576); assay: BSK_3C_IL8: BioMAP Diversity Plus: 3C Assay for Interleukin-8 (IL8) Biomarker Activity (AID 2283020); settings: primary human endothelial cells (HUVEC); actives raise or lower the signal
Outline: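 Using DMSO-treated wells as the baseline, bidirectional curve fitting was applied to ELISA-measured IL-8 from human umbilical vein endothelial cultures sampled 24 h after compound addition.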

Measured: AC50

E-selectin (Homo sapiens), sequence (P16581 whole entry, looked up): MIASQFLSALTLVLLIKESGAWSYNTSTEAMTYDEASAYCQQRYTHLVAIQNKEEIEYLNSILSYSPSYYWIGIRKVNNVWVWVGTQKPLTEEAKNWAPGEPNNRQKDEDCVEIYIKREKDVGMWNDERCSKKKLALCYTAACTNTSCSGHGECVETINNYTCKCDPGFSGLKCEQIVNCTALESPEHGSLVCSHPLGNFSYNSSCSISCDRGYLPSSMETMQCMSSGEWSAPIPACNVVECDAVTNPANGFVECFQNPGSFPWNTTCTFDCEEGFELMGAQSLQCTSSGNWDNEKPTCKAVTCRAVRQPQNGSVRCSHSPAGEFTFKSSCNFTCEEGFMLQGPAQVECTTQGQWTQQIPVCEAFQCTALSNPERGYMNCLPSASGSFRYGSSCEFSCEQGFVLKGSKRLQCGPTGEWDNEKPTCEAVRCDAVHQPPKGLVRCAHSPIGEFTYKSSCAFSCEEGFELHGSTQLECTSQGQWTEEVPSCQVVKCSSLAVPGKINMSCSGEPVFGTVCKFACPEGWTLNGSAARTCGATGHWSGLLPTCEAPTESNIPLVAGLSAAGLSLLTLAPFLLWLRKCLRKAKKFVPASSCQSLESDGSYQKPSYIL

CSC1=N[C@@](C)(c2ccccc2)C(=O)N1Nc1ccccc1
active: [3] 6.26 µM | [6] 27.8 µM | [7] 5.87 µM | [10] 7.26 µM | [14] 2.88 µM
not listed: [18]
inactive: all other assays above

COc1cccc(C(=O)NN(C(=O)c2cc(C)cc(C)c2)C(C)(C)C)c1C
active: [12] 39 µM
not listed: [1] | [2] | [9] | [18]
inactive: all other assays above

CCOP(=S)(OCC)SCCSCC
active: [12] 9.8 µM
not listed: [9] | [10]
inactive: all other assays above

CON=C(C(=O)OC)c1ccccc1CON=C(C)c1cccc(C(F)(F)F)c1
active: [3] 2.35 µM | [5] 3.3 µM | [6] 2.81 µM | [7] 2.82 µM | [14] 5.67 µM | [16] 3.92 µM
not listed: [9] | [10] | [18]
inactive: all other assays above

CCc1cccc(CC)c1N(COC)C(=O)CCl
active: [3] 21.2 µM | [5] 14.4 µM | [6] 22 µM | [7] 20 µM | [12] 39 µM | [13] 14.9 µM | [14] 14.8 µM
not listed: [2] | [9] | [10]
inactive: all other assays above

COc1ccc(C(=CC(=O)N2CCOCC2)c2ccc(Cl)cc2)cc1OC
active: [3] 10.2 µM | [5] 6.59 µM | [7] 13.9 µM | [16] 3.36 µM
inactive: all other assays above

CCc1cccc(C)c1N(C(=O)CCl)C(C)COC (stereo unspecified)
active: [12] 39 µM | [13] 13.6 µM
not listed: [1] | [10]
inactive: all other assays above
